Results published in the supplement of paper PMC10127200.
Structures can show the parent of a compound that is named as a salt.

What was measured:
Assay in all cases: Euclidean distance of Cell Painting phenotypic profile (signed KS, 77 features) to DMSO centroid (dimensionless distance); higher = stronger phenotypic change vs DMSO (phenoactivity)
Conditions in all cases: 48 h; 5 or 10 uM (library dependent)
786-O = tested on: 786-O
Summary of the method: (§1)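 Five cancer lines, together with a healthy fibroblast line, received library compounds for 48 h at a library-dependent 10 or 5 uM and 0.1% DMSO final. Harmony then derived 77 features from confocal 20X images (9 fields/well) of the stained cells, scoring each as a signed Kolmogorov-Smirnov statistic against same-plate vehicle wells. After plate-position correction, correlation weighting and replicate averaging at the top dose, phenoactivity was taken as each profile's Euclidean distance to the median vehicle profile.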

A549 = tested on: A549
Summary of the method: as §1

DU145 = tested on: DU145
Summary of the method: as §1

FB = tested on: FB
Summary of the method: as §1

HEPG2 = tested on: HEPG2
Summary of the method: as §1

OVCAR4 = tested on: OVCAR4
Summary of the method: as §1

Row | SMILES | Euclidean distance (786-O) | Euclidean distance (A549) | Euclidean distance (DU145) | Euclidean distance (FB) | Euclidean distance (HEPG2) | Euclidean distance (OVCAR4)
1 | Cc1cccc([C@H](C)c2c[nH]cn2)c1C [Dexmedetomidine] | 0.401 | 0.732 | 0.547 | 0.876 | 0.546 | 1.12
2 | C[C@]12CC[C@H](O)C[C@@H]1CC[C@@H]1[C@@H]2CC[C@]2(C)C(=O)CC[C@@H]12 [Epiandrosterone] | 1.32 | 1.2 | 0.784 | 1.34 | 0.785 | 0.989
3 | CN[C@@H]1[C@@H](O)[C@@H](O[C@@H]2[C@@H](O)[C@H](O[C@H]3O[C@H](CN)CC[C@H]3N)[C@@H](N)C[C@H]2N)OC[C@]1(C)O.CN[C@@H]1[C@@H](O)[C@@H](O[C@@H]2[C@@H](O)[C@H](O[C@H]3O[C@H]([C@@H](C)N)CC[C@H]3N)[C@@H](N)C[C@H]2N)OC[C@]1(C)O.CN[C@@H]1[C@@H](O)[C@@H](O[C@@H]2[C@@H](O)[C@H](O[C@H]3O[C@H]([C@@H](C)NC)CC[C@H]3N)[C@@H](N)C[C@H]2N)OC[C@]1(C)O [Gentamicin Sulfate] | 1.29 | 1.18 | 1.22 | 0.978 | 0.832 | 1.02
4 | c1cc2c(cc1[C@H]1OC[C@H]3[C@@H]1CO[C@@H]3c1ccc3c(c1)OCO3)OCO2 [Sesamin] | 1.03 | 0.791 | 0.678 | 1.13 | 2.07 | 1.1
5 | C[C@H]1CNCCc2ccc(Cl)cc21 [Lorcaserin HCl] | 1.56 | 0.972 | 1.3 | 0.956 | 1.2 | 0.917
6 | CC(C)(C)c1cc(C=C(C#N)C#N)cc(C(C)(C)C)c1O [Tyrphostin 9] | 3 | 2.48 | 1.41 | 1.32 | 0.766 | 1.95
7 | C[C@@H]1CC[C@@]2(OC1)O[C@H]1C[C@H]3[C@@H]4CC=C5C[C@@H](O[C@@H]6O[C@H](CO)[C@@H](O[C@@H]7O[C@@H](C)[C@H](O)[C@@H](O)[C@H]7O)[C@H](O)[C@H]6O[C@@H]6O[C@@H](C)[C@H](O)[C@@H](O)[C@H]6O)CC[C@]5(C)[C@H]4CC[C@]3(C)[C@H]1[C@@H]2C [Dioscin] | 1.76 | 2.54 | 0.921 | 1.29 | 1.15 | 4.63
8 | CN1c2ccccc2C(NCCCCCCC(=O)O)c2ccc(Cl)cc2S1(=O)=O (stereo unspecified) [Tianeptine sodium] | 1.2 | 0.593 | 0.767 | 1.05 | 0.471 | 1.36
9 | CC(CCc1ccccc1)NC(C)C(O)c1ccc(O)cc1 (stereo unspecified) [Nylidrin Hydrochloride] | 1.45 | 1.2 | 1.38 | 1.11 | 1.29 | 1.34
10 | Cn1c(CCCC(=O)O)nc2cc(N(CCCl)CCCl)ccc21 [Bendamustine] | 0.99 | 0.793 | 0.645 | 0.717 | 0.64 | 0.732
11 | CC(C)(C)NCC(O)c1ccccc1Cl (stereo unspecified) [Tulobuterol hydrochloride] | 0.975 | 0.768 | 0.82 | 0.711 | 0.75 | 1.75
12 | C[C@]12CC[C@H](O)C[C@H]1CC[C@@H]1[C@@H]2C[C@@H](O)[C@]2(C)[C@@H](C3=CC(=O)OC3)CC[C@]12O [Digoxigenin] | 6.59 | 5.09 | 7.21 | 3.92 | 3.09 | 5.51
13 | CCCCCCC(=O)O[C@H]1CC[C@H]2[C@@H]3CCC4=CC(=O)CC[C@]4(C)[C@H]3CC[C@]12C [Testosterone Enanthate] | 0.918 | 0.756 | 0.828 | 0.666 | 0.553 | 1.49
14 | CCC(COC(=O)c1cc(OC)c(OC)c(OC)c1)(c1ccccc1)N(C)C (stereo unspecified) [Trimebutine] | 0.93 | 0.4 | 0.604 | 0.704 | 1.26 | 0.747
15 | O=c1[nH]c2ccccc2n1C1CCN(CCCC(c2ccc(F)cc2)c2ccc(F)cc2)CC1 [Pimozide] | 1.83 | 3.09 | 1.3 | 1.12 | 0.874 | 0.955
16 | C/C(=C\c1csc(C)n1)[C@@H]1C[C@@H]2O[C@]2(C)CCC[C@H](C)[C@H](O)[C@@H](C)C(=O)C(C)(C)[C@@H](O)CC(=O)O1 [Epothilone B] | 2.58 | 2.49 | 3.95 | 2.82 | 1.98 | 2.11
17 | Cc1cc(SCc2sc(-c3ccc(C(F)(F)F)c(F)c3)nc2C)ccc1OCC(=O)O | 0.634 | 1.17 | 0.823 | 1.08 | 2.24 | 0.807
18 | CC(NC(C)(C)C)C(=O)c1cccc(Cl)c1 (stereo unspecified) [Amfebutamone (Bupropion) HCl] | 1.39 | 0.604 | 0.844 | 0.936 | 0.484 | 1.02
19 | COc1cc(-n2c(=S)[nH]c3ccccc3c2=O)c(Cl)cc1Cl [Mdivi-1] | 1.11 | 1.02 | 0.97 | 1.3 | 0.841 | 0.792
20 | NC(=O)CN1CCCC1=O [Piracetam] | 1.42 | 0.813 | 0.735 | 1.08 | 0.792 | 1.01
21 | C#C[C@]1(O)CC[C@H]2[C@@H]3CCC4=CC(=O)CC[C@]4(C)[C@H]3CC[C@@]21C [Ethisterone] | 1.07 | 0.836 | 1.58 | 0.721 | 0.747 | 1.06
22 | O=C1C=C2C=C[C@@H]3C[C@@]2(O1)[C@H]1CCCCN31 [Securinine] | 0.99 | 1.25 | 1.42 | 1.78 | 1.08 | 1.74
23 | O=C(NCC1CCOCC1)c1cnc(Nc2ccc(Cl)cc2Cl)nc1C(F)(F)F | 0.865 | 1.09 | 1.36 | 3.43 | 1.64 | 3.11

Row | SMILES | Euclidean distance (786-O) | Euclidean distance (A549) | Euclidean distance (DU145) | Euclidean distance (FB) | Euclidean distance (HEPG2) | Euclidean distance (OVCAR4)
24 | COc1ccc(OC)c(C(O)C(C)N)c1 (stereo unspecified) [Methoxamine HCl] | 0.732 | 0.76 | 1.03 | 1.08 | 0.595 | 1.41
25 | CCN(CC)C(=O)c1ccc(C2=CC3(CCNCC3)Oc3cccc(O)c32)cc1 | 0.588 | 1.87 | 0.833 | 0.776 | 1.75 | 0.973
26 | CN1CCC(c2c[nH]c3ccc(O)cc23)CC1 | 0.692 | 0.484 | 1.17 | 0.749 | 2.09 | 0.873
27 | C[C@]12CCC(=O)C[C@@H]1CC[C@@H]1[C@@H]2CC[C@]2(C)[C@@H](O)CC[C@@H]12 [Dihydrotestosterone(DHT)] | 1.54 | 0.944 | 0.925 | 0.775 | 0.429 | 0.677
28 | CC(C)N(CCNC(=O)CN1CCCC1=O)C(C)C [Pramiracetam] | 1.35 | 1.08 | 0.543 | 0.932 | 0.534 | 0.853
29 | COc1ccc(CN2CCNCC2)c(OC)c1OC [Trimetazidine dihydrochloride] | 0.784 | 0.96 | 0.805 | 0.719 | 0.412 | 1.08
30 | CCC(=O)O[C@H]1CC[C@H]2[C@@H]3CC[C@H]4CC(=O)[C@H](C)C[C@]4(C)[C@H]3CC[C@]12C [Drostanolone Propionate] | 0.791 | 1.02 | 0.706 | 0.585 | 1.34 | 0.745
31 | CC(=O)O[C@H]1C[C@@H]2CC[C@@H]3[C@H](CC[C@@]4(C)[C@H]3C[C@H]([N+]3(C)CCCCC3)[C@@H]4OC(C)=O)[C@@]2(C)C[C@@H]1[N+]1(C)CCCCC1 [Pancuronium dibromide] | 1.41 | 0.916 | 0.532 | 0.954 | 0.518 | 1.42
32 | C/C(=C\c1csc(C)n1)[C@@H]1C[C@@H]2O[C@@H]2CCC[C@H](C)[C@H](O)[C@@H](C)C(=O)C(C)(C)[C@@H](O)CC(=O)O1 [Epothilone A] | 3.01 | 2.89 | 4.3 | 2.5 | 2.34 | 3.02
33 | C#C[C@]1(O)C=C[C@H]2[C@@H]3CCC4=CC(=O)CC[C@@H]4[C@H]3CC[C@@]21CC [Gestodene] | 1.29 | 0.869 | 2.08 | 1.08 | 2.49 | 1.33
34 | CCCN1CCO[C@@H]2c3cc(O)ccc3OC[C@H]21 | 0.455 | 0.629 | 0.762 | 0.945 | 0.824 | 0.818
35 | O=C1CC[C@@]2(O)[C@H]3Cc4ccc(O)c5c4[C@@]2(CCN3CC2CC2)[C@H]1O5 [Naltrexone HCl] | 1.26 | 0.818 | 0.868 | 0.982 | 1.84 | 1.99
36 | CCOc1ccccc1-n1c(C(C)N2CCN(C(=O)COc3ccc(Cl)cc3)CC2)nc2ccccc2c1=O (stereo unspecified) [Erastin] | 3.85 | 1.31 | 1.34 | 3.12 | 1.68 | 2.13
37 | CN1CCc2cc3c(cc2C1C1OC(=O)c2c1ccc1c2OCO1)OCO3 (single isomer, unassigned; (+)) [(+)-Bicuculline] | 1.27 | 0.94 | 0.878 | 0.836 | 0.778 | 1.48
38 | Cn1cc(C2=C(c3cn(C4CCN(Cc5ccccn5)CC4)c4ccccc34)C(=O)NC2=O)c2ccccc21 | 1.96 | 3.16 | 1.32 | 0.965 | 0.683 | 1.79
39 | Cc1ccc2c(c1)[C@]13CCCC[C@@H]1[C@H](C2)N(C)CC3 [Dimemorfan phosphate] | 1.28 | 1.25 | 1.36 | 3.6 | 2.34 | 1.19
40 | NCCCNCCSP(=O)(O)O [Amifostine] | 2.98 | 1.18 | 1.66 | 1.8 | 1.22 | 1.31
41 | CCC1(c2ccc(N)cc2)CCC(=O)NC1=O (stereo unspecified) [Aminoglutethimide] | 1.19 | 0.545 | 0.574 | 1.37 | 0.54 | 1.67
42 | C[N+]12CCC(CC1)C(OC(=O)C(O)(c1ccccc1)c1ccccc1)C2 (stereo unspecified) [Clidinium Bromide] | 0.785 | 0.788 | 0.87 | 0.845 | 0.445 | 0.671
43 | CC(=O)[C@H]1CC[C@H]2[C@@H]3CC[C@H]4C[C@H](O)CC[C@]4(C)[C@H]3CC[C@]12C [Allopregnanolone] | 0.735 | 0.818 | 1.1 | 1.22 | 0.709 | 1.64
44 | C[N+]1(C)[C@@H]2C[C@@H](OC(=O)[C@H](CO)c3ccccc3)C[C@H]1[C@@H]1O[C@@H]12 [Methscopolamine] | 0.909 | 0.693 | 0.721 | 0.773 | 0.666 | 1.04
45 | O=C1CCC[C@@H]2[C@H]3CCCN4CCC[C@@H](CN12)[C@@H]34 [(+)-Matrine] | 1 | 0.876 | 0.902 | 1.03 | 0.874 | 0.759
46 | CNC1CC(N)C(O)C(OC2OC(CO)C(O)C3OC4(OC(C(N)CO)C(O)C(O)C4O)OC23)C1O (stereo unspecified) [Hygromycin B] | 1.63 | 1.19 | 1.02 | 2.53 | 1.3 | 1.24
